According to PubChem BioAssay (NCATS):
Results filed as inconclusive are left out. Calls of active or inactive are those of the source. Calls come from the whole dose curve; as a rule, active = well fitted inhibition curve with a large enough effect; inconclusive = small, poorly fitted or top-dose-only effect; inactive = flat fitted curve, though single readings scatter.

Each compound was assayed on astro (assay: Drug repurposing screens with cells derived from glioblastoma tumor samples (AID 1345199; note: nearly all actives have a fitted effect of over 40% in size)). Conditions: viability, ATP luminescence, 48 h; series mostly up to 45.9 µM; activity, negative = cell killing: at the top concentration.
Procedure: CD133+ cells were isolated from GBM patient biopsies and cultured as neurospheres. Neurospheres from four patients were used to screen the NCATS pharmaceutical collection (NPC) library of approved drugs and bioactive compounds. […] The neurospheres were incubated with drugs for 48 hours in 1536-well format, then assayed with an ATP content cell viability assay. […] These hits were cherry picked to confirm activity in the four original GBM lines screened plus three other slower growing GMB lines (unable to yield enough cells for a full primary screen). Variable activities of the confirmed primary hits in the different GBM patient lines were observed. The patient line 206 responded to the greatest number of compounds and line 923 responded to the least amount of active compounds.
% is set by controls: 0 for no effect and ±100 for the full control effect; potency is the fitted concentration of half-maximal effect.

| Compound | Potency | activity, negative = cell killing |
| --- | --- | --- |
| Cc1nc2ccc(CN(C)c3ccc(C(=O)N[C@@H](CCC(=O)O)C(=O)O)s3)cc2c(=O)[nH]1 | inactive |  |
| CC(=O)SC[C@@H](C)C(=O)N1CCC[C@H]1C(=O)N[C@@H](Cc1ccccc1)C(=O)O |  | -13.7% (inactive) |
| CN1c2cc(O)c(N=NC(N)=O)cc2CC1S(=O)(=O)O (stereo not drawn) |  | -23.1% (inactive) |
| CC=CC1=C(C(=O)O)N2C(=O)[C@H](NC(=O)[C@H](N)c3ccc(O)cc3)[C@@H]2SC1 |  | -13.3% (inactive) |
| Nc1ccn([C@@H]2CS[C@H](CO)O2)c(=O)n1 |  | -17.9% (inactive) |
| COc1ccc(CC2c3cc(OC)c(OC)cc3CC[N+]2(C)CCC(=O)OCCCCCOC(=O)CC[N+]2(C)CCc3cc(OC)c(OC)cc3C2Cc2ccc(OC)c(OC)c2)cc1OC (stereo not drawn) |  | -4.35% [at 21.2 µM] (inactive) |
| O=C(O)CO.[NH2-].[NH2-].[Pt+2] |  | -12.3% (inactive) |
| C=CC(=O)Nc1cc2c(Nc3ccc(F)c(Cl)c3)ncnc2cc1OCCCN1CCOCC1 | 11.2 µM (active) |  |
| COC(=O)C1=C(C)NC(C)=C(C(=O)OCCN2CCN(C(c3ccccc3)c3ccccc3)CC2)C1c1cccc([N+](=O)[O-])c1 (stereo not drawn) |  | -26.5% (inactive) |
| C=C1C(=CC=C2CCC[C@]3(C)[C@@H]([C@H](C)C=C[C@H](C)C(C)C)CC[C@@H]23)C[C@@H](O)C[C@@H]1O | 25.1 µM (active) |  |
| COC(=O)[C@]12CCC(C)(C)C[C@@H]1[C@@H]1C(=O)C=C3[C@@]4(C)C=C(C#N)C(=O)C(C)(C)[C@@H]4CC[C@@]3(C)[C@]1(C)CC2 | 3.16 µM (active) |  |
| CC[C@H]1CN2CCc3cc(OC)c(OC)cc3[C@H]2C[C@@H]1C[C@@H]1NCCc2cc(OC)c(OC)cc21 | 0.447 µM (active) |  |
| COc1c(N2C[C@@H]3CCCN[C@H]3C2)c(F)cc2c(=O)c(C(=O)O)cn(C3CC3)c12 | inactive |  |
| COC(=O)C[C@](O)(CCCC(C)(C)O)C(=O)O[C@@H]1C(OC)=C[C@]23CCCN2CCc2cc4c(cc2[C@H]13)OCO4 | 0.251 µM (active) |  |
| C[C@H]1C[C@@H]2[C@@H]([C@@H](O)C[C@@]3(C)[C@H]2CC[C@]3(O)C(=O)CO)[C@@]2(C)C=CC(=O)C=C12 |  | -4.62% [at 21.2 µM] (inactive) |
| O=c1[nH]c(=O)n(C2CCCO2)cc1F (stereo not drawn) |  | -7.67% (inactive) |
| CC1(C)O[C@@H]2C[C@@H]3[C@H]4C[C@@H](F)C5=CC(=O)C=C[C@]5(C)[C@@]4(F)[C@@H](O)C[C@]3(C)[C@]2(C(=O)CO)O1 |  | -12.3% (inactive) |
| COc1cc(C(=O)NS(=O)(=O)c2ccccc2C)ccc1Cc1cn(C)c2ccc(NC(=O)OC3CCCC3)cc12 |  | -22.3% (inactive) |
